Experimental data taken from PubChem BioAssay.
The source made the active and inactive calls.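 The calls were made as follows, unless noted: active = visually confirmed hit in the image check and inhibition above 20%; inconclusive = visually confirmed hit but inhibition not above 20%; inactive = no visual hit in the image check.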

Assays:
[1] = inhibitors of TNFa-induced NFkB p65 translocation, primary screen, imaging, HUVEC, MLSMR starter and 10KST1 sets (AID 438;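 active = inhibition above 20% together with a positive visual image hit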;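 also: compound added about 3h40 before a 20 min TNFalpha stimulation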;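 as to inhibition: signal is the nuclear over cytoplasmic p65 intensity ratio per well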); details: HUVEC TNFa-induced p65 nuclear translocation; cell count: measured here: nuclei count (cytotoxicity indicator), at 2.08 µM; inhibition: at 2 µM, stronger effect = higher value, 0% TNFa-plus-vehicle, 100% no-TNFa wells
[2] = inhibitors of mutant huntingtin aggregation, primary screen, imaging, exon1htt(103Q)mCFP cells, high-content imaging (AID 483;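 active = visual image review flags a hit and inhibition of aggregation exceeds 20%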;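 also: compound exposure lasted 3 days before fixation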;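 as to nuclei count: percent of the per-plate median nuclei count of sample wells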); details: exon1htt(103Q)mCFP cell line, aggregate imaging, at 2 µM; inhibition of aggregation: stronger effect = higher value; nuclei count: measured here: cell count, toxicity
[3] = inhibitors of E-selectin induction by TNFa, primary screen, imaging, HUVEC, immunofluorescence, MLSMR starter and 10KST1 sets (AID 487); details: HUVEC TNFalpha-induced E-selectin immunofluorescence imaging, at 2 µM; inhibition: stronger effect = higher value; nuclei count: measured here: cell number, toxicity;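 as to inhibition: signal is fraction of cell area covered by stained E-selectin grains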;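 as to nuclei count: 100% = median nuclei count of all wells on the same plate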
[4] = biological target: Voltage-gated potassium channel subunit beta-2 (Rattus norvegicus) (UniProt P62483); test: KvBeta enzyme negative modulators, primary screen, biochemical, NADPH fluorescence (AID 622;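 active = fluorescence slope higher than the sample average by over 3 SD, cut at about -0.22 in these data, passing the limit was not always enough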;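 also: slope of raw intensity against log time taken from 70 to 1610 s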); details: recombinant KvBeta, 4-cyanobenzaldehyde reduction, at 10 µM, stronger effect = higher value
[5] = biological target: Voltage-gated potassium channel subunit beta-2 (Rattus norvegicus) (UniProt P62483); test: KvBeta positive modulators, primary screen, biochemical, NADPH fluorescence (AID 623;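 active = NADPH fluorescence slope more negative than the mean of all samples by about 3 SD, 99.7% confidence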;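 also: fluorescence intensity change per second fitted from 20 to 320 s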); details: Recombinant KvBeta, NADPH fluorescence decrease slope, 10 min; at 10 µM; stronger effect = lower value
[6] = biological target: Alpha-2C adrenergic receptor (Homo sapiens) (UniProt P18825); test: modulators of alpha2C/GIRK thallium flux, primary screen, cell-based, HEK293 alpha2C/GIRK1/2 (AID 624;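 active = fluorescence slope after compound addition differing from the mean of all screened samples at 99.7% confidence, in either direction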;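 also: slope of fluorescence ratio to pre-addition baseline per second over 15 to 24 s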); details: thallium flux BTC fluorescence, at 10 µM, actives lie on both sides
[7] = inhibitors of Sendai virus-induced IRF3 signaling, primary screen, TLR/RLR signaling modifier project, cell-based, Sendai virus stimulus, luciferase, 10K MLSCN set (AID 602276;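 active = inhibition at or above 50% at 10 µM; inactive = inhibition below 50%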;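 also: firefly luciferase from ISG56 promoter only with Renilla not read in this screen; 0% = Sendai virus plus DMSO and 100% = medium plus DMSO without virus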); details: HEK293 RL24 IRF3 luciferase reporter, at 10 µM, stronger effect = higher value
[8] = inhibitors of poly I:C-induced TLR3 signaling, primary screen, cell-based, poly I:C stimulus, luciferase, 10K MLSCN set (AID 602277;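 active = inhibition of the reporter signal at or above 50%; inactive = inhibition below 50%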); details: HEK293-TLR3 RL24 IRF3 luciferase reporter, at 10 µM, stronger effect = higher value

Chain of Alpha-2C adrenergic receptor (Homo sapiens) (P18825 whole entry, looked up): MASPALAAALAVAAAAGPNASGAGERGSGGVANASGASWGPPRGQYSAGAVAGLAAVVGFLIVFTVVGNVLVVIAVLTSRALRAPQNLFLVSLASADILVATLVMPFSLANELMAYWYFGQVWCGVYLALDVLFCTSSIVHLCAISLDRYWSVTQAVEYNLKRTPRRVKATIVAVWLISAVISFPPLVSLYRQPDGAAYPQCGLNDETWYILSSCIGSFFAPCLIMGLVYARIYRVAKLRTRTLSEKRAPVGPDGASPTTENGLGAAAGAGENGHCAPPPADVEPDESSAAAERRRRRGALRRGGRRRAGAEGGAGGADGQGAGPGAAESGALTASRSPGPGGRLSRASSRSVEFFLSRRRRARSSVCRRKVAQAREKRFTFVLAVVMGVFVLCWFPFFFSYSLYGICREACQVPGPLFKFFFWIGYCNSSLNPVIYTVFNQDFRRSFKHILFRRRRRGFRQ
Chain of Voltage-gated potassium channel subunit beta-2 (Rattus norvegicus) (P62483 whole entry, looked up): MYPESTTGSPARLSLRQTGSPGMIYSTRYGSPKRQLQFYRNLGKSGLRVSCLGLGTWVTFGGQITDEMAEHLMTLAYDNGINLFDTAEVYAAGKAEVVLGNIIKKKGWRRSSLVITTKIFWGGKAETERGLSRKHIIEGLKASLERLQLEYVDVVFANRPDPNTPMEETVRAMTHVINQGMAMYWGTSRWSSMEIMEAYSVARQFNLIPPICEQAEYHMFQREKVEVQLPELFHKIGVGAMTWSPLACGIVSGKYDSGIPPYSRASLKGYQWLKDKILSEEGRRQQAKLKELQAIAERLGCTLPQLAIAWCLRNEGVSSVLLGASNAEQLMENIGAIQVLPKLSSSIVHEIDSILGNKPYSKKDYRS

| SMILES | cell count [1] | inhibition [1] | inhibition of aggregation [2] | nuclei count [2] [%] | inhibition [3] | nuclei count [3] [%] | fluorescence slope [4] | NADPH fluorescence slope [5] | slope [6] | inhibition [7] | inhibition [8] |
| --- | --- | --- | --- | --- | --- | --- | --- | --- | --- | --- | --- |
| CC(=O)Nc1cccc(NC(=O)c2oc3ccccc3c2C)c1 | 343 | -0.2% (inactive) | 0.5% (inactive) | 98.8 | -9.3% (inactive) | 112 | -0.521 (inactive) | 1.6e-05 (inactive) | 0.00572 (inactive) | -37.4% (inactive) | -104% (inactive) |
| O=[n+]1c2c(n([O-])c3c1CCCC3)CCCC2 | 658 | 5.8% (inactive) | -17.7% (inactive) | 109 | 54.7% (inactive) | 75.8 | -0.399 (inactive) | -6.5e-05 (inactive) | 0.00619 (inactive) | 11.8% (inactive) | 24% (inactive) |
| COc1ccc(N2CCN(c3ccc(NC(=O)C4CCCCC4)cc3C#N)CC2)cc1 | 676 | -0.6% (inactive) | -30.8% (inactive) | 104 | -14.3% (inactive) | 121 | -0.586 (inactive) | -1.7e-05 (inactive) | 0.00529 (inactive) | 4.18% (inactive) | 7.51% (inactive) |
| O=C(CN1CCN(Cc2ccc(F)cc2Cl)C1=O)NCCCN1CCOCC1 | 477 | 7% (inactive) | -27.6% (inactive) | 65.3 | -63.8% (inactive) | 99.9 | -0.523 (inactive) | -3.8e-05 (inactive) | 0.00757 (inactive) | 0.912% (inactive) | 36.5% (inactive) |
| Cc1nc2ccc(S(=O)(=O)NCC(=O)N(C)Cc3ccco3)cc2s1 | 355 | 5.2% (inactive) | -6.5% (inactive) | 95.6 | -12.8% (inactive) | 101 | -0.503 (inactive) | -1.2e-05 (inactive) | 0.00704 (inactive) | 14.7% (inactive) | 14.5% (inactive) |
| Cn1c(Cc2ccccc2)nnc1SCC(=O)N1CCOCC1 | 492 | -0.8% (inactive) | -33% (inactive) | 103 | -74.1% (inactive) | 123 | -0.276 (inactive) | -4.7e-05 (inactive) | 0.00541 (inactive) | 10.3% (inactive) | 13.5% (inactive) |
| CCN(Cc1cc2cc(OC)ccc2[nH]c1=O)C(=O)c1ccncc1 | 458 | -1% (inactive) | -12.3% (inactive) | 111 | -34.1% (inactive) | 198 | -0.498 (inactive) | 4.7e-05 (inactive) | 0.00638 (inactive) | 13.5% (inactive) | 20.1% (inactive) |
| CCOC(=O)N1CCC(N2C(=O)c3ccccc3C2Nc2cc(Cl)c(OC)cc2OC)CC1 (stereo not drawn) | 761 | -2.3% (inactive) | -25.4% (inactive) | 111 | -35.7% (inactive) | 114 | -0.596 (inactive) | -3.8e-05 (inactive) | 0.0052 (inactive) | -7.31% (inactive) | 4.34% (inactive) |
| CCOc1ccc(NC(=O)CSc2nnc(COc3c(C)cccc3C)o2)cc1 | 577 | 7.3% (inactive) | -15% (inactive) | 116 | -13.1% (inactive) | 115 | -0.567 (inactive) | -1.4e-05 (inactive) | 0.00747 (inactive) | 6.58% (inactive) | 30.3% (inactive) |
| CC(=O)NC(C)c1nc2ccccc2n1C(C)C (stereo not drawn) | 588 | 11.5% (inactive) | -2.2% (inactive) | 98.7 | -50.6% (inactive) | 121 | -0.551 (inactive) | -2.4e-05 (inactive) | 0.00604 (inactive) | 14.5% (inactive) | 42.2% (inactive) |
| O=C(COC(=O)C1CCN(S(=O)(=O)c2cccs2)CC1)c1cc2ccccc2o1 | 536 | -8.3% (inactive) | -0.1% (inactive) | 98.7 | -97.6% (inactive) | 112 | -0.501 (inactive) | -1.4e-05 (inactive) | 0.00534 (inactive) | 12.4% (inactive) | 31.7% (inactive) |
| Cc1cc(=O)n(C)c(=O)n1CCCCCN1CCCC1 | 655 | 2.2% (inactive) | -3.3% (inactive) | 106 | -52% (inactive) | 102 | -0.51 (inactive) | -1.1e-05 (inactive) | 0.00473 (inactive) | 19.1% (inactive) | 25.3% (inactive) |
| COC(=O)c1ccccc1NC(=O)C1CC(=O)N(c2ccccc2)C1 (stereo not drawn) | 576 | -5.8% (inactive) | 13.9% (inactive) | 99.5 | -18.1% (inactive) | 106 | -0.496 (inactive) | -5.9e-05 (inactive) | 0.00531 (inactive) | 10.2% (inactive) | 6.98% (inactive) |
| CN(Cc1ccccc1)Cc1nc2c(c(=O)n(C)c(=O)n2C)n1Cc1ccc(Cl)cc1 | 346 | -7.7% (inactive) | 22.2% (inactive) | 72.4 | -32.1% (inactive) | 161 | -0.612 (inactive) | -1.8e-05 (inactive) | 0.00317 (inactive) | -1.93% (inactive) | 2.58% (inactive) |
| CCn1c(SCC(=O)N2CCOCC2)nc2c(c1=O)SC(C)C2 (stereo not drawn) | 298 | 9.4% (inactive) | 21.4% (inactive) | 89.2 | 20% (inactive) | 93.4 | -0.542 (inactive) | -3.5e-06 (inactive) | 0.00531 (inactive) | -5.39% (inactive) | 4.93% (inactive) |
| Cc1cc(C)n(CCc2nc(-c3cccs3)cs2)n1 | 587 | -10.1% (inactive) | -5.8% (inactive) | 98.6 | -52.1% (inactive) | 112 | -0.603 (inactive) | -5.2e-07 (inactive) | 0.00641 (inactive) | -6.14% (inactive) | -42.1% (inactive) |
| CC1=C(C(=O)Nc2ccccc2)C(c2cccs2)C(C#N)=C(SCC#N)N1 (stereo not drawn) | 713 | -16.4% (inactive) | 27.1% (inactive) | 77.7 | 34.7% (inactive) | 99.1 | -0.525 (inactive) | -6.3e-05 (inactive) | 0.00547 (inactive) | -25.9% (inactive) | -5.98% (inactive) |
| CC1=C(C(=O)OC2CCCCC2)C(c2cccnc2)n2ncnc2N1 (stereo not drawn) | 271 | -9.3% (inactive) | 10.8% (inactive) | 77.6 | 21.9% (inactive) | 34.7 | -0.327 (inactive) | -6.6e-06 (inactive) | 0.00388 (inactive) | 7.24% (inactive) | 26.4% (inactive) |
| CN(C)c1nc(Oc2ccc(=O)n(C)n2)nc(N2CCOCC2)n1 | 306 | 0.5% (inactive) | 17.6% (inactive) | 93.3 | 31.4% (inactive) | 96.5 | -0.632 (inactive) | 1.5e-05 (inactive) | 0.00286 (inactive) | 16.8% (inactive) | 10.1% (inactive) |
| CSCSC1=C(C#N)C(c2ccc(Cl)cc2)C(C(C)=O)=C(C)N1 (stereo not drawn) | 324 | -1% (inactive) | -2.2% (inactive) | 112 | -47.6% (inactive) | 102 | -0.451 (inactive) | -0.00017 (inactive) | 0.00657 (inactive) | 10.5% (inactive) | 23.2% (inactive) |
| O=C(Nc1ccc(OC(=O)c2ccco2)cc1)c1ccco1 | 239 | -2.2% (inactive) | -7.4% (inactive) | 92 | 10.8% (inactive) | 101 | -0.442 (inactive) | -1e-05 (inactive) | 0.00563 (inactive) | 4.1% (inactive) | -1.78% (inactive) |
| CCOc1cc(NC(=O)c2ccco2)c(OCC)cc1NC(=O)CCc1ccc(OC)cc1 | 630 | -0.7% (inactive) | -13.7% (inactive) | 109 | 23.6% (inactive) | 102 | -0.513 (inactive) | -6.7e-06 (inactive) | 0.00426 (inactive) | -0.546% (inactive) | -4.67% (inactive) |
| CCOC(=O)N1CCN(C(=O)c2n[nH]c(=O)c3ccccc23)CC1 | 515 | -9.4% (inactive) | -7.2% (inactive) | 107 | -37.5% (inactive) | 80.9 | -0.591 (inactive) | -2.8e-05 (inactive) | 0.00361 (inactive) | -11.6% (inactive) | -3.48% (inactive) |
| Cc1cccc(NC(=O)c2cc(NC(=O)c3ccco3)ccc2N2CCCCC2)c1 | 635 | -3.9% (inactive) | -3.7% (inactive) | 113 | -48.5% (inactive) | 107 | -0.52 (inactive) | -1.8e-05 (inactive) | 0.0032 (inactive) | 8.72% (inactive) | 8.79% (inactive) |
| CCN1CCN(C(=O)C2CC(c3ccc(F)cc3)=NO2)CC1 (stereo not drawn) | 538 | 1.5% (inactive) | 3% (inactive) | 102 | 1.4% (inactive) | 108 | -0.621 (inactive) | -4e-05 (inactive) | 0.00735 (inactive) | -8.44% (inactive) | 20.7% (inactive) |
| CCCCNC(=O)CSc1nc2ccc(N3CCOCC3)cc2c(=O)n1CCc1ccccc1 | 533 | -0.8% (inactive) | 28.7% (active) | 48.9 | -18.8% (inactive) | 110 | -0.565 (inactive) | -1.2e-05 (inactive) | 0.00671 (inactive) | 2.7% (inactive) | 10.3% (inactive) |
| CCc1nnc2n1N=C(c1ccc(-c3ccc(Cl)cc3Cl)o1)CS2 | 480 | 3.3% (inactive) | -48.4% (inactive) | 102 | -6.7% (inactive) | 105 | -0.607 (inactive) | 1.7e-05 (inactive) | 0.00636 (inactive) | 6.74% (inactive) | 10.2% (inactive) |
| COc1cc2c(=O)n(Cc3ccccc3)c(=O)n(CC(=O)NCc3ccco3)c2cc1OC | 358 | 3.5% (inactive) | -3.1% (inactive) | 107 | -319% (inactive) | 109 | -0.37 (inactive) | 9e-06 (inactive) | 0.0075 (inactive) | 23.8% (inactive) | 21.5% (inactive) |
